In the library only some 5.1% were active in any assay of this set; here they are far more common.
ROMK primary – modulates human ROMK potassium channel activity. 130,000 compounds, 2% hits. AID 1918. P48048. B-score at 10 µM. Tet-inducible ROMK, thallium flux fluorescence; actives lie on both sides;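 active = signal ratio slope over the read window, or its plate-corrected B-score, at least 3 SD from the plate mean, either direction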;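 note: B-score of the F/F0 ratio slope over 7 to 12 s after thallium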
S1P4 antag – antagonists of human S1P4 receptor | S1P4-expressing cells, antagonist mode, reporter read-out | inhibition, % at 4.98 µM | 220,000 compounds, 0.26% hits; in the data active = inhibition above about 29%;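 note: 0% = wells stimulated with agonist and 100% = vehicle wells without agonist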
Target sequence (O95977 whole entry, looked up): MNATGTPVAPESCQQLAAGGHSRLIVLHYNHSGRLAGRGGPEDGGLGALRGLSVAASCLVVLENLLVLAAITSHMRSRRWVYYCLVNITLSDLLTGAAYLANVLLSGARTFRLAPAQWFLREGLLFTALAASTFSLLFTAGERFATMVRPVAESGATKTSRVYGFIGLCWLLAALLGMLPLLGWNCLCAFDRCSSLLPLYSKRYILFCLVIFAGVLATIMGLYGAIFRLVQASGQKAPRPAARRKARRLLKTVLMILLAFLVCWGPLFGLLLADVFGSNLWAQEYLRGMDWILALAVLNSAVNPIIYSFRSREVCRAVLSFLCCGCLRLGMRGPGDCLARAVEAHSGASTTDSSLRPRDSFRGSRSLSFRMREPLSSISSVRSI
Cl transport mod – KCC2 (human) Cl- transport modulation | Q9H2X9 | KCC2 cells, thallium flux FluoZin-2 fluorescence | B-score of Tl+ flux slope (higher = more flux/activation; lower = inhibition) at 10 µM | 190,000 compounds, 2.2% hits;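 active = thallium flux slope and its plate-corrected score both differing from the plate sample mean at a set confidence after two filtering rounds, in either direction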;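 note: slope of fluorescence scaled to starting intensity during 10 to 20 s after thallium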
S1P4 ag – activates the human S1P4 receptor. O95977. S1P4-expressing cell line, agonist reporter assay. activation, % at 4.98 µM. 220,000 compounds, 0.35% hits. AID 1509; in the data active = activation above about 11%;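 note: 0% = DMSO vehicle and 100% = reference agonist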
RAM inhibit – blocks the yeast RAM network; S. cerevisiae dse1pr::URA3 reporter, 5-FOA growth OD615, 2 d; analog-sensitive cbk1-as2 kinase mutant strain; inhibition, % at 50 µM; 190,000 compounds, 1.8% hits;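 active = inhibition above a set limit, 3 SD over mean compound inhibition, cut at about 8.4% in these data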;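 note: 0% = DMSO-only wells with no growth and 100% = 10 µM 1-NA-PP1 full growth; inhibition rescues growth on 5-FOA so higher OD means more RAM inhibition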
S1P3 antagonist – S1P3 (human) receptor antagonism; AID 485; 170,000 compounds, 0.27% hits; CHO S1P3 NFAT-BLA reporter, FRET fluorescence, antagonist mode; inhibition, % at 4.98 µM;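 active = inhibition above the plate cutoff, the mean inhibition of test wells on that plate plus 3 SD, cut at about 28% in these data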;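 note: cells challenged with S1P at its EC80 of 0.8 µM; blue over green emission ratio from cleaved BLA substrate after 4 h stimulation; 0% = S1P-stimulated wells and 100% = unstimulated DMSO-only wells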
Target sequence (Q99500 whole entry, looked up): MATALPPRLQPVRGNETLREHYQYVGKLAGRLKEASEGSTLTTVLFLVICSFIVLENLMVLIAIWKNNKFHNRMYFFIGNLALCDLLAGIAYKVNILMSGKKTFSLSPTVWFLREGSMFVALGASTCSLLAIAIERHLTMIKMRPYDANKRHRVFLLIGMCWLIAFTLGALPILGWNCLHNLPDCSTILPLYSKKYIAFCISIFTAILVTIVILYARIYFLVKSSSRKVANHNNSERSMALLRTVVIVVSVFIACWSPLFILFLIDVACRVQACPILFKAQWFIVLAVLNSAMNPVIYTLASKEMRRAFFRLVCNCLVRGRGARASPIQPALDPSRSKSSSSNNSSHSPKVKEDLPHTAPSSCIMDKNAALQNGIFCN
KCC2 sec1 – KCC2 (human) modulation, secondary assay; shares compounds with Cl transport mod; HEK293-KCC2, thallium flux, FluoZin2 fluorescence; active compounds read high; normalised thallium flux (F/F0 slope) at 10 µM; 3,700 compounds, 15% hits; AID 1713;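 active = thallium flux slope above the same plate's solvent-only control mean plus 3 SD; inconclusive = the two replicate wells disagree; inactive = no significant difference from solvent-only control wells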
KCC2 bumet counter – thallium flux persisting under bumetanide in KCC2 cells, counter-screen secondary assay; shares compounds with Cl transport mod; 3,700 compounds, 49% hits; HEK293-KCC2 + bumetanide/ouabain, thallium flux FluoZin2; active compounds read high; normalized thallium flux at 10 µM;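 active = thallium entry rate above the same plate's blocked-transporter control wells by more than 3 SD; inconclusive = the two repeat wells disagree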;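 note: raw slope of fluorescence over initial fluorescence between 10 and 20 s after thallium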
KCC2 sec2 – confirmation of human KCC2 transport modulators; 3,700 compounds, 23% hits; shares compounds with Cl transport mod; HEK293-KCC2, thallium flux FluoZin2 fluorescence; actives lie on both sides; F/F0 rise rate, 10–20 s post-thallium; normalized thallium flux at 10 µM;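 active = thallium flux slope more than 3 SD above or below the plate's solvent-only control mean, mostly below; inconclusive = the two repeat wells disagreed; inactive = no significant shift from solvent-only controls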;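 note: raw slope with 0.1% DMSO as baseline and bumetanide as block control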
HEK counter1 – counter-screen for KCC2 modulators: effect in parental HEK293 cells; thallium flux rate (normalised fluorescence) at 10 µM; AID 1716; 3,700 compounds, 46% hits; shares compounds with Cl transport mod; thallium flux FluoZin2, ouabain; baseline-ratio fluorescence slope, 10–20 s after thallium;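 active = thallium flux rate significantly above the same plate's solvent-only control wells, beyond their mean plus 3 SD; inconclusive = the two replicate wells gave conflicting results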
KCC2 retest ouab – KCC2 (human) modulation, ouabain retest. shares compounds with Cl transport mod. raw Tl+ flux slope (below DMSO = inhibition, above = activation) at 10 µM. HEK293-KCC2, thallium flux FluoZin2 fluorescence; bidirectional: low = inhibitor, high = activator. 3,700 compounds, 48% hits. AID 1717;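 active = thallium flux slope beyond 3 SD from same-plate DMSO control mean in most replicates, usually higher, sometimes lower; inconclusive = repeat tests gave conflicting results; inactive = no significant difference from controls in most replicates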;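 note: slope of initial-normalized fluorescence between seconds 10 and 20 after thallium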
HEK293 Tl flux2 – parental HEK flux effect, counter-screen 2; shares compounds with Cl transport mod; HEK293 parental, thallium flux FluoZin-2 fluorescence slope; thallium flux slope at 10 µM; 3,700 compounds, 33% hits; AID 1718;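 active = thallium flux slope above the same plate's solvent-control mean plus 3 SD in both duplicate wells; inconclusive = duplicate wells that disagreed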;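 note: run without ouabain in cells lacking the KCC2 cotransporter; slope of fluorescence scaled to its starting value between 10 and 20 s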
* = called active by the depositor; u = inconclusive; x = no result given.

SMILES	ROMK primary	S1P4 antag	Cl transport mod	S1P4 ag	RAM inhibit	S1P3 antagonist	KCC2 sec1	KCC2 bumet counter	KCC2 sec2	HEK counter1	KCC2 retest ouab	HEK293 Tl flux2
COc1ccc(C(=O)c2ccc(OC)cc2O)c(O)c1	-0.031	-9	5.8*	1	2	-1	0.0088	0.0053	0.029	0.0072	0.026	0.0097
CN(C)S(=O)(=O)c1ccc(C(=O)N2CCOCC2)cc1	0.98	-2	1.5	-2	1	x	x	x	x	x	x	x
Cc1cccc(Nc2n[nH]c(=S)s2)c1C	x	4	-5.3*	0	0	x	0.0057	0.0068	0.017*	0.0072	0.0074*	u
CC(=O)c1cccc(NC(=S)NC(=O)c2ccccc2Br)c1	x	-9	7*	-1	2	15	0.014*	0.076*	0.038	0.017*	u	0.013*
O=C(O)/C=C/c1cn(Cc2ccccc2)nc1-c1ccccc1	x	4	-3.2*	0	-1	x	0.0069	0.0044	u	0.0072	0.015*	0.0097
O=C(CNC(=S)NC(=O)c1ccc(Br)o1)c1ccccc1	1.1	-10	5.7*	1	4	-10	0.014*	0.047*	0.034	0.041*	0.037*	0.016*
O=C(CSc1nc2cc([N+](=O)[O-])ccc2n1-c1ccc(F)cc1)NC1CCS(=O)(=O)C1 (stereo unspecified)	-0.0035	7	1	-1	4	8	x	x	x	x	x	x
CCc1cc(C(=O)N2CCCC(CNC(=O)c3ccc(-c4ccccc4)cc3)C2)no1 (stereo unspecified)	1.4	-6	x	-1	1	2	0.0081	0.0066	0.028*	0.0064	0.014*	0.01
CCOc1ccc(NC(=O)c2cc3c(=O)n(C)c4ccccc4c3n2C)cc1	x	-1	-2	-1	4	x	0.0077	0.0067	0.033	0.0074	u	0.011
O=C(Nc1ncc2c(n1)-c1ccccc1CC2)c1cccc(Cl)c1	x	-10	-4.4*	1	0	x	0.0065	0.0045	0.022*	0.0062	0.013*	0.0087
c1ccc(Cc2nn3c(Cn4nnc5ccccc54)nnc3s2)cc1	-0.28	-36	-1.6	-1	3	-19	x	x	x	x	x	x
Cc1ccc(C)c(C(=O)NC(C)CCc2ccccc2)c1 (stereo unspecified)	-0.013	-24	-3.5*	0	2	-15	0.0075	0.0044	0.025*	0.0074	u	0.01
COc1cc(/C=C2\C(C)=C(C#N)c3nc(N)c(C#N)c(C)c32)ccc1OCC(=O)O	0.82	8	0.069	1	x	-7	x	x	x	x	x	x
Cc1ccc(-n2nnc3c(=O)n(CC(=O)NCc4ccco4)cnc32)cc1	x	-4	-0.11	-2	2	-7	x	x	x	x	x	x
Cc1nccc(-c2cccc(N/N=C(\C#N)C(=O)c3ccccc3)c2)n1	x	-14	-5.1*	0	x	1	u	0.036*	0.031	0.015*	0.025	0.011*
CN1CCC(N(C)C(=S)NC(=O)c2cc(-c3cccc(Br)c3)nc3ccccc23)CC1	x	9	16*	-1	-1	-21	0.0048	0.015*	0.035	0.012*	u	0.014*
Cc1cc(Cl)c(S(=O)(=O)N2CCN(c3ccccn3)CC2)cc1OCC(=O)NC1CCCCC1	x	-8	-3.1	1	x	8	x	x	x	x	x	x
O=C(NC(=S)N1CCN(C/C=C/c2ccccc2)CC1)c1ccco1	-0.4	-3	4.2*	1	0	7	0.0055	0.015*	0.033	0.014*	u	0.016*
Cc1nn(C)c(C)c1N1C(=O)c2cccc3c(N)ccc(c23)C1=O	x	18	x	1	1	1	x	x	x	x	x	x
Cc1ccc(-c2ccc(SCC(=O)Nc3nonc3C)nn2)cc1	x	-26	-5.7*	0	2	2	0.0055	0.004	0.023*	0.0058*	0.013*	0.0095
COCCOC(=O)C1=C(C)NC(=O)NC1c1cn(-c2ccccc2)nc1-c1cccs1 (stereo unspecified)	0.0072	0	0.46	3	-1	-6	x	x	x	x	x	x
O=C(O)COC(=O)C1C(c2ccccc2)C(C(=O)O)C1c1ccccc1 (stereo unspecified)	1.2	-5	-0.39	0	1	0	x	x	x	x	x	x
CC(C)Cn1c(-c2csc3c2CCCC3)n[nH]c1=S	x	0	4.8*	-2	1	x	0.011	0.033*	0.031	0.011*	0.029*	0.01
O=c1oc2ccccc2c(Nc2ccc(F)cc2)c1[N+](=O)[O-]	0.14	6	-3.4*	0	1	8	0.0058	0.0046	0.029	0.0063*	0.017	u
CCNC(=S)N/N=C(\C)c1ccc2ccccc2c1	-0.75	-2	20*	2	2	-9	0.011	0.033*	0.035	u	0.031*	0.013
SMILES	ROMK primary	S1P4 antag	Cl transport mod	S1P4 ag	RAM inhibit	S1P3 antagonist	KCC2 sec1	KCC2 bumet counter	KCC2 sec2	HEK counter1	KCC2 retest ouab	HEK293 Tl flux2
NNC(=O)C(Cc1c[nH]c2ccccc12)NC(=O)c1ccccc1 (stereo unspecified)	-0.52	2	-0.068	1	x	3	x	x	x	x	x	x
Cc1sc2c(c1C)C(=O)/C(=C\Nc1ccncc1)S(=O)(=O)N2C	x	-15	x	1	x	-1	x	x	x	x	x	x
O=C(CCc1ccccc1)NC(=S)Nc1cccc(Br)c1	0.91	-8	4.8*	1	0	-1	0.0082	0.011*	0.029	0.0086*	u	0.0096
COc1ccccc1-c1nn2c(-c3ccccc3Cl)nnc2s1	x	x	x	x	x	-25	x	x	x	x	x	x
CNC(=O)CCCCC(=O)N/N=C/c1ccc(Cl)cc1Cl	1.8	-15	-1	1	x	-13	x	x	x	x	x	x
O=C1N(Cc2cccc(Cl)c2)C[C@@H]2C[C@@H](c3cccc4ncccc34)N3CCC[C@@]123	-2.7	8	x	1	0	10	0.0098	0.0052	0.036	0.0035	0.019	0.011
C=CCn1c(C)cc(C(=O)CSc2nnc(Cc3ccccc3)o2)c1C	-1.1	-5	x	0	9.8*	x	0.007	0.0062	0.03*	0.0036	0.017*	0.011
Cc1c(CCO)c(=O)n(-c2ccccc2)n1S(=O)(=O)c1ccc(Cl)cc1	-0.87	-5	x	1	0	x	x	x	x	x	x	x
CC(=O)CC(c1ccccc1)S(=O)(=O)c1ccc(C)cc1 (stereo unspecified)	x	-8	-0.46	-2	2	x	x	x	x	x	x	x

Source: PubChem BioAssay
